# According to PubChem BioAssay (NCATS):
# Several values for one entry are separate records, joined by “and”; a condition that tells them apart may be missing. Identical values can stand only once. Results filed as inconclusive are left out. Entries that show only a call come without a potency. Values without a mark were called inactive. Activity calls are given as the source filed them. The call rests on the fitted dose curve; in most records, active means well fitted curve in the direction sought with a large enough effect; inconclusive means small, poorly fitted or top-dose-only effect, or another doubt; inactive means no such curve, though single readings can be large; an effect the other way counts as inactive or inconclusive.
# Experiments:
# CRL-7250 = normal cell line; test: Cytotoxic Profiling of Annotated Libraries Using Quantitative High-Throughput Screening (AID 1296008); conditions: Five cell lines viability, CellTiter-Glo ATP luminescence, 48-72 h; max response: hits give low values; further: nearly all actives have a fitted effect of over 60% in size
# How it was run: (§1)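 Cytotoxicity was measured as CellTiter-Glo ATP luminescence, read after 10 min at room temperature. Compound treatment of the cells lasted 48 or 72 hr at 37 degrees Celsius in a qHTS format.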
# HEK293 = test: as above; conditions: Five cell lines viability, CellTiter-Glo ATP luminescence, 48-72 h; max response: hits give low values
# How it was run: as §1
# HaCat [1] = test: as above; conditions: Five cell lines viability, CellTiter-Glo ATP luminescence, 48-72 h; max response: hits give low values
# How it was run: as §1
# KB-3-1 = test: as above; conditions: Five cell lines viability, CellTiter-Glo ATP luminescence, 48-72 h; max response: hits give low values
# How it was run: as §1
# NIH3T3 [2] = test: as above; conditions: Five cell lines viability, CellTiter-Glo ATP luminescence, 48-72 h; max response: hits give low values
# How it was run: as §1
# HACAT [3] = test: qHTS assay to identify novel small-molecules to repurpose for Merkel cell carcinoma treatment (AID 1296009); conditions: MCC and control cell lines, CellTiter-Glo viability, 72 h; at 44.8 µM (top of the series) unless noted; further: nearly all actives have a fitted effect of over 60% in size
# How it was run: (§2)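 Cell viability measured by CellTiter-Glo following 72 hr compound treatment at 37 degree celsius, with NPC and MIPE libraries tested in 8- and 11-point concentration series.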
# HEK293T = test: as above; conditions: MCC and control cell lines, CellTiter-Glo viability, 72 h; at 44.8 µM (top of the series)
# How it was run: as §2
# MCC-13 = test: as above; conditions: MCC and control cell lines, CellTiter-Glo viability, 72 h; series mostly up to 46 µM
# How it was run: as §2
# MKL-1 = test: as above; conditions: MCC and control cell lines, CellTiter-Glo viability, 72 h; series mostly up to 46 µM
# How it was run: as §2
# MKL-2 = test: as above; conditions: MCC and control cell lines, CellTiter-Glo viability, 72 h; series mostly up to 46 µM
# How it was run: as §2
# UISO = test: as above; conditions: MCC and control cell lines, CellTiter-Glo viability, 72 h; series mostly up to 46 µM
# How it was run: as §2
# WaGa = test: as above; conditions: MCC and control cell lines, CellTiter-Glo viability, 72 h; series mostly up to 46 µM
# How it was run: as §2
# MCC-26 = test: as above; conditions: MCC and control cell lines, CellTiter-Glo viability, 72 h; series mostly up to 46 µM
# How it was run: as §2
# NIH3T3 [4] = test: as above; conditions: MCC and control cell lines, CellTiter-Glo viability, 72 h; at 44.8 µM (top of the series) unless noted
# How it was run: as §2
# TAB109 = test: qHTS profiling for inhibitors of Plasmodium falciparum proliferation (AID 504749); further: nearly all actives have a fitted effect of over 60% in size; further: potency means the concentration at half of the fitted maximal effect; conditions: P. falciparum in erythrocytes, SYBR Green DNA, 72 h; series mostly up to 28.7 µM
# How it was run: (§3)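 In a 72 h erythrocytic culture (37 C, humidified, 5% CO2) at 2.5% hematocrit and 0.3% starting parasitemia, compounds were tested; SYBR Green I in detergent lysis buffer stained parasite DNA overnight.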
# TAB113 = test: as above; conditions: P. falciparum in erythrocytes, SYBR Green DNA, 72 h; series mostly up to 28.7 µM
# How it was run: as §3
# W2 = test: as above; conditions: P. falciparum in erythrocytes, SYBR Green DNA, 72 h; series mostly up to 28.7 µM
# How it was run: as §3
# C33A = test: Primary qHTS to identify gynecologic anti-cancer compounds using libraries of approved drugs and bioactive compounds (AID 1345084); conditions: Gynecologic cancer cell panel viability, ATPlite luminescence, 48 h; series mostly up to 57.5 µM; further: nearly all actives have a fitted effect of over 55% in size
# How it was run: (§4)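 Cells, 1,000 per well, were allowed to settle for 16 h at 37 C before compound addition. Five concentrations were tested for 48 h, and viability was read by ATPlite luminescence after 15 min at room temperature.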
# CAOV3 = test: as above; conditions: Gynecologic cancer cell panel viability, ATPlite luminescence, 48 h; series mostly up to 57.5 µM
# How it was run: as §4
# TAB165 = test: qHTS profiling for inhibitors of Plasmodium falciparum proliferation (AID 504749); further: nearly all actives have a fitted effect of over 60% in size; further: potency means the concentration at half of the fitted maximal effect; conditions: P. falciparum in erythrocytes, SYBR Green DNA, 72 h; series mostly up to 28.7 µM
# How it was run: as §3
structure (smiles),measurement,setting,value
C[N+]1(C)[C@@H]2CC(OC(=O)[C@H](CO)c3ccccc3)C[C@H]1[C@H]1O[C@@H]12 (some centres not stated),max response,CRL-7250,4.18%
same,outcome,HEK293,inactive
same,outcome,HaCat [1],inactive
same,max response,KB-3-1,2.27%
same,max response,NIH3T3 [2],-3.27%
same,outcome,HACAT [3],inactive
same,outcome,HEK293T,inactive
same,Potency,MCC-13,inactive
same,Potency,MKL-1,inactive
same,Potency,MKL-2,inactive
same,Potency,UISO,inactive
same,Potency,WaGa,inactive
COc1cccc([C@@H](C)NCCCc2ccccc2Cl)c1,outcome,CRL-7250,inactive
same,max response,HEK293,1.17%
same,outcome,HaCat [1],inactive
same,outcome,KB-3-1,inactive
same,outcome,NIH3T3 [2],inactive
same,outcome,HACAT [3],inactive
same,Potency,MCC-13,inactive
same,Potency,MCC-26,inactive
same,Potency,MKL-1,inactive
same,outcome,NIH3T3 [4],inactive
same,Potency,UISO,inactive
same,Potency,WaGa,inactive
c1cc(-c2sc(-c3ccncc3)c(-c3ccncc3)c2-c2ccncc2)ccn1,max response,CRL-7250,-2.98%
same,max response,HEK293,-5.01%
same,outcome,HaCat [1],inactive
same,max response,KB-3-1,6.28%
same,max response,NIH3T3 [2],4.17%
same,outcome,HACAT [3],inactive
same,Potency,MCC-13,inactive
same,Potency,MCC-26,inactive
same,Potency,MKL-1,inactive
same,Potency,MKL-2,inactive
same,Potency,WaGa,inactive
NC1CCC(Nc2nc(Nc3ccc(C(=O)N4CCCCC4)cc3)c3ncn(-c4cccc(F)c4)c3n2)CC1 (configuration not stated),outcome,CRL-7250,inactive
same,outcome,HEK293,inactive
same,outcome,HaCat [1],inactive
same,max response,KB-3-1,-2.33%
same,max response,NIH3T3 [2],4.66%
same,outcome,HACAT [3],inactive
same,outcome,HEK293T,inactive
same,Potency,MCC-13,inactive
same,Potency,MCC-26,inactive
same,Potency,MKL-1,inactive
same,Potency,MKL-2,inactive
same,Potency,UISO,inactive
same,Potency,WaGa,inactive
CC=CC(=O)N(CC)c1ccccc1C,max response,CRL-7250,-6.43%
same,outcome,HEK293,inactive
same,outcome,HaCat [1],inactive
same,max response,KB-3-1,2.01%
same,max response,NIH3T3 [2],3.96%
same,outcome,HACAT [3],inactive
same,outcome,HEK293T,inactive
same,Potency,MCC-13,inactive
same,Potency,MCC-26,inactive
same,Potency,MKL-1,inactive
same,Potency,MKL-2,inactive
same,Potency,UISO,inactive
Cc1cccc(C)c1OCC(C)N (configuration not stated),outcome,TAB109,inactive
same,Potency,TAB113,inactive
same,Potency,W2,6.01 µM (active)
same,outcome,CRL-7250,inactive
same,outcome,HEK293,inactive
same,outcome,HaCat [1],inactive
same,max response,KB-3-1,6.51%
same,outcome,NIH3T3 [2],inactive
same,outcome,HACAT [3],inactive
same,outcome,HEK293T,inactive
same,Potency,MCC-13,inactive
same,Potency,MCC-26,inactive
same,Potency,MKL-1,inactive
same,Potency,MKL-2,inactive
same,outcome,NIH3T3 [4],inactive
same,Potency,UISO,inactive
same,Potency,WaGa,inactive
same,Potency,C33A,inactive
same,Potency,CAOV3,inactive
CC1(C)Cc2c(sc(NC(=S)NC(=O)c3ccccc3)c2C(=O)O)CO1,outcome,CRL-7250,inactive
same,outcome,HEK293,inactive
same,outcome,HaCat [1],inactive
same,outcome,KB-3-1,inactive
same,outcome,NIH3T3 [2],inactive
same,outcome,HACAT [3],inactive
same,outcome,HEK293T,inactive
same,Potency,MCC-13,inactive
same,Potency,MCC-26,inactive
same,Potency,MKL-1,inactive
same,outcome,NIH3T3 [4],inactive
same,Potency,UISO,inactive
same,Potency,WaGa,inactive
COc1ccc2c3c1OC1C[C@@H](O)C=C[C@@]31CCN(C)C2 (some centres not stated),max response,CRL-7250,-0.2%
same,max response,HEK293,-3.03%
same,outcome,HaCat [1],inactive
same,max response,KB-3-1,-3.8%
same,max response,NIH3T3 [2],1.03%
same,outcome,HACAT [3],inactive
same,Potency,MCC-13,inactive
same,Potency,MCC-26,inactive
same,Potency,MKL-1,inactive
same,Potency,MKL-2,inactive
same,Potency,UISO,inactive
same,Potency,WaGa,inactive
CC(C)(C)COc1ccc(-n2cc(C(=O)O)cn2)cc1C#N,outcome,CRL-7250,inactive
same,max response,HEK293,3.28%
same,outcome,HaCat [1],inactive
same,max response,KB-3-1,7.58%
same,max response,NIH3T3 [2],3.94%
same,outcome,HACAT [3],inactive
same,Potency,MCC-13,inactive
same,Potency,MCC-26,inactive
same,Potency,MKL-1,inactive
same,Potency,MKL-2,inactive
same,Potency,UISO,inactive
same,Potency,WaGa,inactive
CCn1cc(C(=O)O)c(=O)c2ccc(C)nc21,max response,CRL-7250,4.8% and -5.54%
same,outcome,HEK293,inactive
same,outcome,HaCat [1],inactive
same,max response,KB-3-1,-12% and -6.11%
same,max response,NIH3T3 [2],-10.7% and -7.98%
same,outcome,HACAT [3],inactive
same,outcome,HEK293T,inactive
same,Potency,MCC-13,inactive
same,Potency,MKL-1,inactive
same,Potency,MKL-2,inactive
same,Potency,UISO,inactive
same,Potency,WaGa,inactive
same,Potency,C33A,inactive
same,Potency,CAOV3,inactive
CCN(CC)CCOC(=O)c1ccc(N)cc1,outcome,TAB109,inactive
same,Potency,TAB113,inactive
same,Potency,TAB165,inactive
same,Potency,W2,inactive
same,max response,CRL-7250,-12%
same,outcome,HEK293,inactive
same,outcome,HaCat [1],inactive
same,max response,KB-3-1,14%
same,max response,NIH3T3 [2],-2.46%
same,outcome,HACAT [3],inactive
same,outcome,HEK293T,inactive
same,Potency,MCC-13,inactive
same,Potency,MCC-26,inactive
same,Potency,MKL-1,inactive
same,Potency,MKL-2,inactive
same,Potency,UISO,inactive
same,Potency,WaGa,inactive
same,Potency,C33A,inactive
same,Potency,CAOV3,inactive
CCOC(=O)O[C@]1(C(=O)OCCl)CC[C@@H]2[C@H]3CCC4=CC(=O)C=C[C@]4(C)[C@@H]3[C@@H](O)C[C@@]21C,outcome,TAB109,inactive
same,Potency,TAB113,inactive
same,Potency,TAB165,inactive
same,outcome,CRL-7250,inactive
same,outcome,HEK293,inactive
same,outcome,HaCat [1],inactive
same,outcome,KB-3-1,inactive
same,outcome,NIH3T3 [2],inactive
same,outcome,HACAT [3],inactive
same,outcome,HEK293T,inactive
same,Potency,MCC-13,inactive
same,Potency,MKL-1,inactive
same,Potency,MKL-2,inactive
same,outcome,NIH3T3 [4],inactive
same,Potency,UISO,inactive
same,Potency,WaGa,inactive
O=C1NC(=O)C(c2ccccc2)(c2ccccc2)N1,outcome,TAB109,inactive
same,Potency,TAB113,inactive
same,Potency,TAB165,inactive
same,Potency,W2,inactive
same,outcome,CRL-7250,inactive
same,max response,HEK293,-11.5%
same,max response,HaCat [1],-5.29%
same,max response,KB-3-1,7.95%
same,max response,NIH3T3 [2],-3.65%
same,Potency,MCC-13,inactive
same,Potency,MCC-26,inactive
same,Potency,MKL-1,inactive
same,Potency,MKL-2,inactive
same,Potency,UISO,inactive
same,Potency,WaGa,inactive
same,Potency,C33A,inactive
same,Potency,CAOV3,inactive
